# Measurements: publication PMC5540273 (PLoS ONE, 2017)
# What was measured:
# Details in all cases: concentration: 1 μM, replicates: in singlicate; n = 1
# CAMK1B = tested on: CAMK1B
# CAMK1D = tested on: CAMK1D
# CAMK1G = tested on: CAMK1G
# CAMK1 = tested on: CAMK1
# CAMK2A = tested on: CAMK2A
# CAMK2B = tested on: CAMK2B
# CAMK2D = tested on: CAMK2D
# CAMK2G = tested on: CAMK2G
# CAMK4 = tested on: CAMK4
# CAMKK1 = tested on: CAMKK1
# CAMKK2 = tested on: CAMKK2
# CASK = tested on: CASK
# CDC2L1 = tested on: T1, CDC2L1
# T1 construct: gene CDK11B
# CDC2L2 = tested on: CDC2L2
# CDC2L5 = tested on: T2, CDC2L5
# T2 construct: gene CDK13
# CDK11 = tested on: T3, CDK11
# T3 construct: gene CDK19
# CDK2 = tested on: CDK2
# CDK3 = tested on: CDK3
# CDK4-cyclinD1 = tested on: CDK4-cyclinD1
# CDK4-cyclinD3 = tested on: CDK4-cyclinD3
# 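Further: KINOMEscan kinase panel screen.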
SMILES,%Inh (CAMK1B),%Inh (CAMK1D),%Inh (CAMK1G),%Inh (CAMK1),%Inh (CAMK2A),%Inh (CAMK2B),%Inh (CAMK2D),%Inh (CAMK2G),%Inh (CAMK4),%Inh (CAMKK1),%Inh (CAMKK2),%Inh (CASK),%Inh (CDC2L1),%Inh (CDC2L2),%Inh (CDC2L5),%Inh (CDK11),%Inh (CDK2),%Inh (CDK3),%Inh (CDK4-cyclinD1),%Inh (CDK4-cyclinD3)
Cc1cccc(-c2cc(Nc3ccncc3)c3ccccc3n2)n1 [GSK223675],25%,26%,6%,17%,0%,0%,20%,26%,0%,12%,20%,0%,0%,19%,0%,7%,0%,0%,0%,9%
COc1cc2ncn(-c3cc(OCC4CCCO4)c(C(N)=O)s3)c2cc1OC (stereo not shown) [GSK204607],0%,13%,0%,6%,0%,0%,0%,0%,0%,0%,8%,0%,0%,8%,0%,0%,0%,0%,0%,0%
Clc1cc(Cl)cc(Nc2ccnc(Nc3cc(Cl)cc(Cl)c3)n2)c1 [GSK175726],3%,10%,0%,7%,4%,0%,0%,8%,0%,10%,0%,13%,5%,18%,0%,19%,0%,0%,0%,0%
CC(C)(C)c1ccc(C(=O)Nc2cn3cc(Cl)ccc3n2)cc1,0%,0%,0%,0%,3%,0%,3%,11%,6%,95.8%,14%,18%,0%,0%,6%,16%,0%,0%,11%,0%
Nc1nc(-c2nccs2)c(-c2ccnc3ccccc23)s1 [GW693542],7%,27%,0%,30%,0%,0%,0%,13%,0%,6%,0%,0%,0%,1%,0%,0%,0%,7%,0%,0%
